Records with an inconclusive call do not appear. The source made the active and inactive calls. Calls come from the whole dose curve; as a rule, active = well fitted activation curve with a large enough effect in the main read-out, with a control signal flat; inconclusive = small, poorly fitted or top-dose-only effect, or effect the other way, or a change in a side signal; inactive = no such curve, though single readings can be large or run the other way.
Legend:
[1] = Confirmation Concentration-Response Assay for Agonists of the Thyroid Stimulating Hormone Receptor; conditions: HEK293 TSHR-CNG cells, membrane potential dye, cAMP; measured here: parental HEK293 counter-screen max; for activation: % of control where 0% means no effect
How it was run: (§1)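 HEK 293 cells stably expressing TSHR and a cAMP-gated CNG channel; membrane potential dye with 100 uM RO 20-1724, compound added 30 min before fluorescence read (590 nm emission). Parental CNG-only HEK 293 cells served as counter-line.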

[2] = molecular target: Thyrotropin receptor (Homo sapiens) (UniProt P16473); test: as above; conditions: HEK293 TSHR-CNG cells, membrane potential dye, cAMP; series mostly up to 25.6 µM
How it was run: as §1
Potency is the fitted concentration of half-maximal effect.

Thyrotropin receptor (Homo sapiens), sequence (P16473 whole entry, looked up): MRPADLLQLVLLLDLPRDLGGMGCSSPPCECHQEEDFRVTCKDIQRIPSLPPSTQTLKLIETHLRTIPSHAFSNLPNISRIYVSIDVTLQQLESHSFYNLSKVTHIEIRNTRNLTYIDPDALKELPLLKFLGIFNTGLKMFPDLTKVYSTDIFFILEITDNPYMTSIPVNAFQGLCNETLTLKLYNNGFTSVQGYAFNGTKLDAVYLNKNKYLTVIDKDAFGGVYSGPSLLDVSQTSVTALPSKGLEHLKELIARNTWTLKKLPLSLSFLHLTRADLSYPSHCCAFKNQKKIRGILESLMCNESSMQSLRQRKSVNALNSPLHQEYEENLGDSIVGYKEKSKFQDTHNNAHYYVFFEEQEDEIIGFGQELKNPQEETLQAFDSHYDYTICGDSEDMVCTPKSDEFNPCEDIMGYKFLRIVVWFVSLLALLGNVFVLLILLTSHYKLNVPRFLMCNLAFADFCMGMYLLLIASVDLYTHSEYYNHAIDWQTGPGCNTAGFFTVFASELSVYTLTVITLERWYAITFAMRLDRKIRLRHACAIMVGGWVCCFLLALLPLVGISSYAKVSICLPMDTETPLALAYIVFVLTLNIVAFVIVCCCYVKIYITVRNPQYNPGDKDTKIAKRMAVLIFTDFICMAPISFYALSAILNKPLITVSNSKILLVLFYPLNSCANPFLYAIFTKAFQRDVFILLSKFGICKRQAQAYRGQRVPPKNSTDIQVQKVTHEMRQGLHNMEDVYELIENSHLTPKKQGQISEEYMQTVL

Row | SMILES | max response [1] [%] | Potency [2]
1 | O=C(CN(Cc1ccccc1Cl)C(=O)Cn1nnc(-c2cccs2)n1)NCC1CCCO1 (stereo not given) | 8.66 | –
2 | c1ccc(-n2cnc3cc(NCc4ccncc4)ccc32)cc1 | 1.12 | –
3 | COC(=O)C1=C(C)OC(N)=C(C#N)C1c1c(C)nn(-c2ccccc2)c1Cl (stereo not given) | 6.03 | –
4 | Cc1cc(-n2c(C)cc(C(=O)CSc3nnnn3-c3ccc(Cl)cc3)c2C)no1 | 13.5 | –
5 | CCc1ccc(-c2nc(CN3CCC(C(=O)N4CCN(c5ccccc5)CC4)CC3)c(C)o2)cc1 | 12.8 | –
6 | O=c1c2ccccc2ncn1-c1ccc2c(c1)OCCO2 | 6.03 | –
7 | O=C(COC(=O)C12CC3CC(CC(C3)C1)C2)NCc1ccco1 | -5.29 | –
8 | CCOC(=O)c1ccc(NC(=O)c2ccc(CN3CCOCC3)cc2)cc1 | 11 | –
9 | Cc1ccc(S(=O)(=O)NC(=O)Nn2c(C)nnc2C)cc1 | 1.93 | inactive
10 | Cc1cc(C)nc(N(C#N)CC(=O)N2CCC(C(N)=O)CC2)n1 | -13.4 | inactive
11 | COc1cc(OC)cc(-c2nnc(SCC(=O)N(C(C)C)C(C)C)o2)c1 | 16.6 | 12.6 µM (active)
12 | CCn1c(=O)c(C(=O)CN2CCCc3ccccc32)c(N)n(Cc2ccccc2)c1=O | -16.6 | –
13 | Cn1c(=O)[nH]c(=O)c2c1nc(N1CCCCCC1)n2CCCSc1nc2ccccc2o1 | 12.7 | inactive
14 | O=C(CN(Cc1ccc(F)cc1)S(=O)(=O)c1ccccc1)N1CCCCC1 | -6.59 | –
15 | Cc1cc(SCNC(=O)c2ccccc2)ncn1 | -2.72 | –
16 | O=S(=O)(c1ccccc1)N1CCN(C2CCN(Cc3ccccc3)CC2)CC1 | 0.84 | –
17 | O=C(COC(=O)C1c2ccccc2Oc2ccccc21)Nc1ccc2c(c1)OCO2 | 8.54 | –
18 | CCSCCOC(=O)C1=C(C)N(C)C(=O)NC1c1cc(OC)ccc1OC (stereo not given) | 7.65 | –
19 | Cn1cccc1Cc1nnc(SCC(N)=O)n1CCc1ccccc1 | 3.14 | inactive
20 | CN1C(=O)N(C)C2(c3ccccc3)Nn3c(s/c(=C/c4ccco4)c3=O)=NC12c1ccccc1 (stereo not given) | -0.854 | –
21 | O=C1CC(c2ccco2)CC2=C1C(c1ccccc1)n1nc(C(F)(F)F)nc1N2 (stereo not given) | -7.22 | –
22 | Oc1ccccc1Cn1c(-c2ccccc2O)nc2ccccc21 | -14.6 | 12.6 µM (active)
23 | CCCC(=O)C1=C(SCC)CC(C)(C)C(C(=O)OC)C1=O (stereo not given) | 9.56 | –
24 | COC(=O)C1=C(C)OC(N)=C(C#N)C1C1CCCCC1 (stereo not given) | 16.5 | 6.31 µM (active)
25 | Nc1ccc2c(c1)COc1ccccc1O2 | -5.76 | –
26 | CC(=O)Nc1ccc(S(=O)(=O)N(C)c2ccccc2)cc1 | 4.53 | –
27 | CC(c1ccco1)N(C(=O)c1ccc(Cl)s1)c1ccccn1 (stereo not given) | 8.8 | 7.94 µM (active)
28 | CCOc1ccc(N(C(C)C(=O)Nc2ccc(OC)cc2)S(C)(=O)=O)cc1 (stereo not given) | -4.4 | –
29 | Cc1ccccc1NC(=O)N1C2CCCC1CC(NC(=O)C1CC1)C2 (stereo not given) | 20.1 | inactive
30 | CCOc1ccc(N(CC(=O)NC(C)(C)C)S(=O)(=O)c2c(C)noc2C)cc1 | 6.91 | inactive

— PubChem BioAssay AID939 (National Center for Advancing Translational Sciences (NCATS), 2007)
